Measurements: PubChem BioAssay (NCI)
The panel holds about 83,000 compounds, 20% with a hit somewhere; the sample as a whole holds those more often.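 In brief: 96-well plates, 48 h treatment, single concentration, percent growth endpoint.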 Unmarked numbers belong to inactive results. Activity calls are given as the source filed them. The calls were made as follows: active = growth percent below 10; inactive = the rest.

How the values were obtained:
Test in all cases: NCI-60 one-dose screen, 48 h (100 = growth as untreated, 0 = no growth, -100 = all killed)
Conditions in all cases: 10 µM unless noted
[1] = test system: NCI-H23 lung
[2] = test system: NCI-H322M lung
[3] = test system: HOP-62 NSCLC
[4] = test system: NCI-H460 lung
[5] = test system: HOP-92 NSCLC
[6] = test system: NCI-H522 lung
[7] = test system: A549/ATCC NSCLC
[8] = test system: 786-0 renal
[9] = test system: COLO 205 colon
[10] = test system: DU-145 prostate

## COc1ccc(C2Nc3ncnc(N)c3N=C3c4ccccc4C(=O)C32)cc1 (stereo unspecified)
[1]
  growth: 101%
[2]
  growth: 101%
[3]
  growth: 85.2%
[4]
  growth: 104%
[5]
  growth: 55.4%
[6]
  growth: 101%
[7]
  growth: 96.3%
[8]
  growth: 93.5%
[9]
  growth: 93.2%
[10]
  growth: 102%

## CC/C(=C(\CC)c1ccc(OCC[N+](C)(C)C)cc1)c1ccc(OC)cc1
[1]
  growth: 56.7%
[2]
  growth: 99.3%
[3]
  growth: 62.4%
[4]
  growth: 40.1%
[5]
  growth: 45.3%
[6]
  growth: 32.7%
[7]
  growth: 53%
[8]
  growth: 91.1%
[9]
  growth: 6.92% (active)
[10]
  growth: 94.9%

## COc1cccc2cc(N(C)c3nc(C)nc4ccsc34)ccc12
[1]
  growth: 22.3%
[2]
  growth: 49.8%
[3]
  growth: 17.1%
[4]
  growth: 1.59% (active)
[5]
  growth: 8.89% (active)
[6]
  growth: -15.2% (active)
[7]
  growth: 7.7% (active)
[8]
  growth: 20.5%
[9]
  growth: -56.9% (active)
[10]
  growth: -4.03% (active)

## O=C(/C=C/c1ccc(Cl)cc1)c1ccc(Nc2nc(NCCO)nc(N3CCOCC3)n2)cc1
[1]
  growth: 94.8%
[2]
  growth: 90.8%
[3]
  growth: 89.6%
[4]
  growth: 98.1%
[5]
  growth: 98.6%
[6]
  growth: 87.2%
[7]
  growth: 68%
[8]
  growth: 90.6%
[10]
  growth: 92.9%

## COc1ccc(-c2nc(N3CCN(C(=O)C4CCCCC4)CC3)c3c4c(sc3n2)CCCC4)cc1
[1]
  growth: 44%
[2]
  growth: 43.1%
[3]
  growth: -84.5% (active)
[4]
  growth: -32.8% (active)
[5]
  growth: 44.8%
[6]
  growth: -23.9% (active)
[7]
  growth: -36.3% (active)
[8]
  growth: -78.4% (active)
[9]
  growth: -38.5% (active)
[10]
  growth: -21.9% (active)

## Oc1ccc(-c2nc(-c3ccc4oc5ccc(-c6[nH]c(-c7ccc(O)cc7)nc6-c6ccccc6)cc5c4c3)c(-c3ccccc3)[nH]2)cc1
[1]
  growth: 43.9%
[2]
  growth: 78.6%
[3]
  growth: 73.3%
[4]
  growth: 59.1%
[5]
  growth: 25.7%
[6]
  growth: 59.4%
[7]
  growth: 65.8%
[8]
  growth: 86.4%
[9]
  growth: 53.8%
[10]
  growth: 89%

## COc1ccc2oc(=O)cc(Cn3cc(Cn4cnc5c4c(=O)n(C)c(=O)n5C)nn3)c2c1
[1]
  growth: 101%
[2]
  growth: 101%
[3]
  growth: 101%
[4]
  growth: 105%
[5]
  growth: 104%
[6]
  growth: 98.6%
[7]
  growth: 103%
[8]
  growth: 98%
[9]
  growth: 110%
[10]
  growth: 105%

## O=c1oc2ccc(Br)cc2c(=O)n1-c1ccc(F)cc1F
[1]
  growth: 4.93% (active)
[2]
  growth: 7.55% (active)
[3]
  growth: 6.8% (active)
[4]
  growth: 5.91% (active)
[5]
  growth: -24.4% (active)
[6]
  growth: -6.16% (active)
[7]
  growth: 6.77% (active)
[8]
  growth: 4.39% (active)
[9]
  growth: 85.5%
[10]
  growth: 18%

## CCCCc1ccc(NS(=O)(=O)c2cc3c4c(c2)CCN4C(=O)CC3)cc1
[1]
  growth: 21.2%
[2]
  growth: 32.7%
[3]
  growth: 8.96% (active)
[4]
  growth: 4.33% (active)
[5]
  growth: 3.41% (active)
[6]
  growth: 13.9%
[7]
  growth: 10.6%
[8]
  growth: -1.95% (active)
[9]
  growth: 14.5%
[10]
  growth: 16.4%

## Cc1cccc2c(=O)c3c(sc12)c(N1CCNCC1)nc1ccccc13
[1]
  growth: 80.4%
[2]
  growth: 74.5%
[3]
  growth: 73.6%
[4]
  growth: 80%
[5]
  growth: 53.7%
[6]
  growth: 82.6%
[7]
  growth: 78.3%
[8]
  growth: 78.1%
[10]
  growth: 67.5%

## Cc1ccc(C(=O)c2oc3ccc4c(C)cc(=O)oc4c3c2C)cc1
[1]
  growth: 40.4%
[2]
  growth: 63.1%
[3]
  growth: 61.3%
[4]
  growth: 3.14% (active)
[5]
  growth: 9.32% (active)
[6]
  growth: 25.7%
[7]
  growth: 14.8%
[8]
  growth: 57.3%
[9]
  growth: -59.7% (active)
[10]
  growth: 64.7%

## CCOC(=O)c1c2c(c(C)n1Cc1ccc(OC)cc1)-c1oncc1CC2
[1]
  growth: 87.7%
[2]
  growth: 78.5%
[3]
  growth: 62%
[4]
  growth: 99.1%
[5]
  growth: 60.6%
[6]
  growth: 99.3%
[7]
  growth: 84.8%
[8]
  growth: 79.6%
[9]
  growth: 137%
[10]
  growth: 96%

## CCOC(=O)c1sc(-c2ccc(OS(=O)(=O)c3cccs3)c(C=O)c2)nc1C
[1]
  growth: 11.4%
[2]
  growth: 47.3%
[3]
  growth: 22.5%
[4]
  growth: 3.56% (active)
[5]
  growth: 11.9%
[6]
  growth: -2.27% (active)
[7]
  growth: 32.5%
[8]
  growth: 5.71% (active)
[9]
  growth: 79.6%
[10]
  growth: 8.94% (active)

## COC(=O)c1c2c(c(C)[n+]([O-])c1C)C(=O)C(NCc1ccc(F)c(F)c1)=CC2=O
[1]
  growth: -5.8% (active)
[2]
  growth: 13.4%
[3]
  growth: 33.1%
[4]
  growth: 4.7% (active)
[5]
  growth: 51.1%
[6]
  growth: 22%
[7]
  growth: 8.81% (active)
[8]
  growth: 48.2%
[10]
  growth: 42%

## CC(=O)c1ccc2oc(=O)n(Cc3ccc(C#N)cc3)c(=O)c2c1
[1]
  growth: 103%
[2]
  growth: 100%
[3]
  growth: 103%
[4]
  growth: 106%
[5]
  growth: 95.2%
[6]
  growth: 99.5%
[7]
  growth: 103%
[8]
  growth: 103%
[9]
  growth: 114%
[10]
  growth: 111%

## CCCCN1CCN(c2ccc3nc(-c4ccc5nc(-c6ccc(OCC)cc6)[nH]c5c4)[nH]c3c2)CC1
[1]
  growth: 64.1%
[2]
  growth: 82.4%
[3]
  growth: 46.2%
[4]
  growth: 75.9%
[5]
  growth: 95.9%
[6]
  growth: 68.8%
[7]
  growth: 86.5%
[8]
  growth: 75.3%
[10]
  growth: 68.7%

## COc1cc(C(C)n2cc(-c3ccccc3)nn2)ccc1OC1CCCCC1 (stereo unspecified)
[1]
  growth: 47.7%
[2]
  growth: 78.1%
[3]
  growth: 69.4%
[4]
  growth: 70.5%
[5]
  growth: 69.9%
[6]
  growth: 50.3%
[7]
  growth: 61.6%
[8]
  growth: 78.1%
[9]
  growth: 97.9%
[10]
  growth: 84.3%

## O=C(O)c1cn(C2CC2)c2cc(N3CCN(C(=O)C[n+]4ccccc4)CC3)c(F)cc2c1=O
[1]
  growth: 104%
[2]
  growth: 105%
[3]
  growth: 103%
[4]
  growth: 106%
[5]
  growth: 98.5%
[6]
  growth: 93.4%
[7]
  growth: 99.1%
[8]
  growth: 98.5%
[9]
  growth: 121%
[10]
  growth: 102%

## CN1CCN(Cc2ccc(NC(=O)c3[nH]ncc3Nc3cc(OC4CCCC4)ncn3)cc2)CC1
[1]
  growth: 45.8%
[2]
  growth: 45.9%
[3]
  growth: 55.4%
[4]
  growth: 22.2%
[5]
  growth: 14.9%
[6]
  growth: 26.2%
[7]
  growth: 8.79% (active)
[8]
  growth: 20.9%
[9]
  growth: 7.6% (active)
[10]
  growth: 37.9%

## COc1cc2nc(NC3CCC3)nc(NC3CCN(C(C)C)CC3)c2cc1OC
[1]
  growth: 92.2%
[2]
  growth: 89.2%
[3]
  growth: 81.5%
[4]
  growth: 58.3%
[5]
  growth: 26%
[6]
  growth: 30.7%
[7]
  growth: 4.73% (active)
[8]
  growth: 68%
[10]
  growth: 57.1%

## O=C(/C=C/c1cccc(Cl)c1)OCc1ccc2cc1OCC#C/C=C\C#CCO2
[1]
  growth: 102%
[2]
  growth: 91.1%
[3]
  growth: 100%
[4]
  growth: 104%
[5]
  growth: 150%
[6]
  growth: 83.2%
[7]
  growth: 90.5%
[8]
  growth: 100%
[9]
  growth: 106%
[10]
  growth: 119%

## COC(=O)c1c2c(c(C)[n+]([O-])c1C)C(=O)C=C(NCc1ccc(F)c(F)c1)C2=O
[1]
  growth: -76% (active)
[2]
  growth: -15.7% (active)
[3]
  growth: -11.8% (active)
[4]
  growth: -26.3% (active)
[5]
  growth: -37.9% (active)
[6]
  growth: -53.1% (active)
[7]
  growth: -24.4% (active)
[8]
  growth: -3.8% (active)
[10]
  growth: -99.6% (active)

## CCCCN1CCN(c2ccc3nc(-c4ccc5nc(-c6ccc(OC)c(OC)c6)[nH]c5c4)[nH]c3c2)CC1
[1]
  growth: -66.1% (active)
[2]
  growth: 10.1%
[3]
  growth: -1.2% (active)
[4]
  growth: -35% (active)
[5]
  growth: 60.7%
[6]
  growth: -36.8% (active)
[7]
  growth: 28.4%
[8]
  growth: -85.9% (active)
[10]
  growth: 2.42% (active)

## O=C(N/N=C/c1ccccc1Cl)C(=O)Nc1cccc(C(F)(F)F)c1
[1]
  growth: 105%
[2]
  growth: 108%
[3]
  growth: 106%
[4]
  growth: 99.4%
[5]
  growth: 92.2%
[6]
  growth: 105%
[7]
  growth: 88.8%
[8]
  growth: 103%
[9]
  growth: 113%
[10]
  growth: 101%

## COc1cc(/C=C2\CN(C)C/C(=C\c3cc(CN4CCCCC4)c(O)c(OC)c3)C2=O)cc(CN2CCCCC2)c1O
[1]
  growth: 34.2%
[2]
  growth: 43.1%
[3]
  growth: 65%
[4]
  growth: 0.801% (active)
[5]
  growth: 51%
[6]
  growth: 39.8%
[7]
  growth: 45.7%
[8]
  growth: 50.1%
[10]
  growth: 1.15% (active)

## O=C(/C=C/c1ccccc1)c1ccc(Nc2nc(NCCO)nc(Nc3ccc(Cl)cc3)n2)cc1
[1]
  growth: 82.7%
[2]
  growth: 91.6%
[3]
  growth: 93.2%
[4]
  growth: 81%
[5]
  growth: 96.2%
[6]
  growth: 83.3%
[7]
  growth: 64.6%
[8]
  growth: 83.9%
[10]
  growth: 73.6%

## COc1cc(C2C3=C(COC3=O)N(CCO)c3cc4c(cc32)CCC4)cc(OC)c1O (stereo unspecified)
[1]
  growth: 45.1%
[2]
  growth: 53.1%
[3]
  growth: 41.2%
[4]
  growth: -22.7% (active)
[5]
  growth: 97.5%
[6]
  growth: -24.5% (active)
[7]
  growth: 18.1%
[8]
  growth: 27%
[9]
  growth: 13.6%
[10]
  growth: -25.8% (active)

## COc1ccc(C(=O)C2CC2c2ccc(Cl)cc2)cc1 (stereo unspecified)
[1]
  growth: 95.1%
[2]
  growth: 82.7%
[3]
  growth: 115%
[4]
  growth: 94.2%
[5]
  growth: 92.7%
[6]
  growth: 68.2%
[7]
  growth: 82.8%
[8]
  growth: 89%
[9]
  growth: 106%
[10]
  growth: 97.5%
